Reference: PubChem BioAssay AID2685 (National Center for Advancing Translational Sciences (NCATS), 2010)
In all, about 320,000 compounds went through this assay and about 2,100 (0.66%) were called active. About 53% were inconclusive and are not listed. This is one part of a sample in which actives are shown more often than they occur. Calls come from the whole dose curve; as a rule, active = well fitted inhibition curve with a large enough effect in the signal ratio, with a control signal flat (not every such curve was filed as active); inconclusive = small, poorly fitted or top-dose-only effect, or effect the other way, or a change in a side signal; inactive = flat fitted curve, though single readings scatter; the % refers to the signal ratio.

Assay: qHTS Assay for Lipid Storage Modulators in Drosophila S3 Cells;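 for cell number change: cells counted by Cell Tracker Red CMTPX staining in the red channel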; for lipid storage change, negative = inhibition: % is set by controls: 0 for no effect and ±100 for the full control effect
Settings: BODIPY lipid droplet fluorescence, 18-24 h, cells fed with added oleic acid; cell number change: measured here: cell count max response; series mostly up to 46.1 µM; lipid storage change, negative = inhibition: at the top concentration
In short: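 Laser-scanning cytometry quantifies lipid droplet accumulation (500–530 nm total intensity; droplet/cell object ratio) in oleic acid-fed (400 uM added) Drosophila S3 cells treated with a concentration series. 20 uM Triacsin C defined 100% inhibition.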
Potency is the fitted concentration of half-maximal effect.

Compound	lipid storage change, negative = inhibition	cell number change	outcome	Potency
O=c1c2ccccc2ncn1-c1ccc([N+](=O)[O-])c(C(F)(F)F)c1	12.7% (inactive)	7.19%	–	–
O=C1NC(=O)C(=Cc2ccsc2)C(=O)N1	-2.16% (inactive)	11.6%	–	–
Cc1cc(/C=C2\C(=O)NC(=O)N(c3ccccc3)C2=O)c(C)n1-c1ccc(C(=O)O)c(Cl)c1	–	-8.5%	inactive	–
O=P(O)(O)Oc1ccccc1P(=O)(c1ccccc1)c1ccccc1	-5.41% (inactive)	13.5%	–	–
O=C(Nc1ccc(Cl)c(Cl)c1)c1ccco1	–	4.2%	–	14.6 µM (active)
O=C1NC(=O)C(CCc2ccncc2)(Cc2ccc(OCc3ccccc3)cc2)C(=O)N1	-0.298% (inactive)	9.1%	–	–
OC(c1ccccc1)(c1ccccc1)C1CCNCC1	–	–	–	25.9 µM (active)
COc1ccc(C(=O)C23CN4CN(CN(C4)C2)C3)cc1	0.471% (inactive)	4.85%	–	–
CC(c1ccccc1)(c1ccccc1)c1ccncc1	-0.155% (inactive)	6.39%	–	–
CCC12CN3CCN(CC(C3)/C1=N\O)C2	-24.4% (inactive)	-11.3%	–	–
CCC1CCCCN1C(=O)Cn1c(=O)oc2ccccc21 (stereo unspecified)	–	–	–	1.46 µM (active)
Cc1ccc(N)c(C(=O)c2ccccc2)c1	-10% (inactive)	-2.37%	–	–
CCCCc1nc2ccccc2c(=O)n1-c1ccccc1O	–	-9.96%	inactive	–
O[C@@H]1CCCC[C@H]1N1CCC(c2ccccc2)CC1	–	–	–	-4.74%
Cc1cc2oc(=O)cc(-c3cc4ccccc4o3)c2cc1OC(=O)N(C)C	–	20.3%	–	18.4 µM (active)
Cc1ccc(-n2c(O)c(/C=N/NC(=O)c3ccncc3)c(=O)[nH]c2=O)cc1	-4.67% (inactive)	-2.6%	–	–
CN(C)CCN=Cc1c(O)n(C2CCCCCC2)c(=O)[nH]c1=O	-7.53% (inactive)	6.67%	–	–
COc1ccc(C(=O)N2CCCC2=O)cc1	-10.4% (inactive)	11.9%	–	–
Cc1ccc2c(CN3CC=C(c4ccccc4)CC3)cc(=O)oc2c1C	–	0.524%	inactive	–
CSc1ncc(/C=C2/C(=O)NC(=O)N(c3ccc(C)cc3)C2=O)cn1	7.12% (inactive)	8.62%	–	–
O=C(c1cccc2ccccc12)C1CCCN(Cc2ccon2)C1 (stereo unspecified)	10.3% (inactive)	0.85%	–	–
Cc1ccc(-c2cc(-c3ccc(C)cc3)[n+](-c3ccc(C(=O)O)cc3)c(-c3ccc(C)cc3)c2)cc1	8.58% (inactive)	12.1%	–	–
C=CCn1c(O)c(C(CC)=NCCN2CCN(C(=S)NC)CC2)c(=O)[nH]c1=O	-10.6% (inactive)	-0.0083%	–	–
CCC(C)n1c(O)c(C=NCCN2CCOCC2)c(=O)[nH]c1=S (stereo unspecified)	–	0.504%	inactive	–
Cn1c(O)c(C=NC2CCCCC2)c(=O)[nH]c1=S	–	4.27%	inactive	–
N#Cc1c(N2CCNCC2)nc(-c2ccco2)c2c1CCCC2	-5.93% (inactive)	11.9%	–	–

Compound	lipid storage change, negative = inhibition	cell number change	outcome	Potency
Cn1c(O)c(C=NC2CCN(Cc3ccccc3)CC2)c(=O)n(C)c1=O	10.7% (inactive)	0.664%	–	–
C=CCn1c(C)c(C=C2C(=O)NC(=O)NC2=O)c2ccccc21	9.58% (inactive)	5.7%	–	–
CSc1ccccc1C(=O)C1CCCN(Cc2cccc(C)n2)C1 (stereo unspecified)	3.17% (inactive)	5.61%	–	–
C/C(=N\NC(=S)Nc1ccccc1)c1c(O)n(C)c(=O)n(C)c1=O	15.8% (inactive)	–	–	–
CNC(=S)N1CCN(CCN=Cc2c(O)n(-c3ccc(C)cc3)c(=S)[nH]c2=O)CC1	-14.2% (inactive)	1%	–	–
O=C1NC(=O)N(c2ccc3c(c2)OCO3)C(=O)/C1=C\c1ccsc1	-2.55% (inactive)	-1.9%	–	–
CC12CN3CCN(CC(C3)/C1=N/NC(N)=O)C2	-11.3% (inactive)	0.944%	–	–
CC(=O)N1N=C2C3CCN(CC3)C2C1c1ccccc1 (stereo unspecified)	-8.99% (inactive)	1.69%	–	–
Cc1ccc(CN2C(=O)CN=C(c3ccccc3)c3ccccc32)cc1	–	11.7%	–	10.3 µM (active)
ON1C2CCCCC2N(O)C1c1ccccc1 (stereo unspecified)	–	–	inactive	–
O=C(Cn1c(=O)n(CC2CS2)c2ccccc21)N1CCCCCC1 (stereo unspecified)	1.02% (inactive)	9.44%	–	–
COc1ccc(OC)c(NP(=O)(Oc2ccc(Cl)cc2)Oc2ccc(Cl)cc2)c1	8.47% (inactive)	16.2%	–	–
CCOC(=O)c1cccc(-[n+]2c(-c3ccccc3)cc(-c3ccccc3)cc2-c2ccccc2)c1	–	-29.7%	–	13 µM (active)
Cc1ccccc1-n1c(O)c(C(c2ccncc2)c2c(O)n(-c3ccccc3C)c(=O)[nH]c2=O)c(=O)[nH]c1=O	-7.77% (inactive)	5.35%	–	–
O=c1[nH]c(=O)n(CCC2=CCCCC2)c(O)c1/C=N/N1CCOCC1	-0.237% (inactive)	8.55%	–	–
COC(=O)C1=C(c2ccc(-c3ccccc3)c(F)c2)C[C@@H]2CC[C@H]1N2C(=O)NCCOc1ccccc1Cl	–	-24.1%	–	14.6 µM (active)
O=c1[nH]c(=O)n(-c2ccc(Br)cc2)c(O)c1C=NC(CO)(CO)CO	-18.1% (inactive)	-6.55%	–	–
N#Cc1ccc(Cn2cc(C=O)c3ccccc32)cc1	11.2% (inactive)	15.7%	–	–
NC(=O)CSc1nnc([C@@H](N)Cc2c[nH]c3ccccc23)o1	-10.3% (inactive)	–	–	–
CC(=O)N(C1=NCCCS1)c1ccc(F)cc1	–	-2.11%	–	16.4 µM (active)
C=CCn1c(O)c(C(C)=NCc2ccc3c(c2)OCO3)c(=O)[nH]c1=O	-8.54% (inactive)	5.5%	–	–
O=C1NC(=O)C(Cc2cccs2)C(=O)N1	–	-13%	–	25.9 µM (active)
CCN(CC)CCN=Cc1c(O)n(CCC2=CCCCC2)c(=O)[nH]c1=O	–	11.2%	–	23.1 µM (active)
O=C(c1ccc2c(=O)n(Cc3ccc4c(c3)OCO4)c(=S)[nH]c2c1)N1CCC2(CC1)OCCO2	-17.8% (inactive)	-17%	–	–
CCCCn1c(O)c(C(C)=NCCCN(CC)CC)c(=O)[nH]c1=O	–	-0.0737%	–	23.1 µM (active)
CCCCCCn1c(=O)c(C(=O)Nc2ncccc2O)c(O)c2ccccc21	–	-21.9%	–	7.31 µM (active)

Compound	lipid storage change, negative = inhibition	cell number change	outcome	Potency
O=C(c1ccc(Br)cc1)C12CN3CN(CN(C3)C1)C2	2.2% (inactive)	8.31%	–	–
C=CCn1c(O)c(C(C)=NC2CCN(Cc3ccccc3)CC2)c(=O)[nH]c1=O	0.565% (inactive)	4.94%	–	–
CC1(C)CC(n2[nH]c(=O)c3c2NC(=O)CSC3c2ccc(F)cc2)CCO1 (stereo unspecified)	5.29% (inactive)	1.16%	–	–
COC(=O)C1=C(c2ccc(OC(F)(F)F)cc2)C[C@@H]2CC[C@H]1N2C(=O)NCCOc1ccccc1Cl	–	–	inactive	–
FC(F)(F)c1ccccc1N1CC1c1ccncc1 (stereo unspecified)	10.2% (inactive)	-4.55%	–	–
CCN(CC)c1nc2c(C)cccn2c(=O)c1C=C1C(=O)NC(=O)NC1=O	–	3.76%	inactive	–
O=C1NC(=S)NC(=O)C1=Cc1cccn1-c1ccc(O)cc1	-23.9% (inactive)	-0.957%	–	–
CN1C(=O)/C(=C\c2ccc(N3CCCCCC3)cc2)C(=O)NC1=S	-13.9% (inactive)	9.11%	–	–
CCC1CCCCN1CC(=O)c1ccc(OC(F)F)cc1 (stereo unspecified)	1.27% (inactive)	2.66%	–	–
O=c1[nH]c(=S)n(C2CC2)c(O)c1C=NCc1cccnc1	-23.1% (inactive)	11.1%	–	–
CN(C)c1ccc(NC(=O)CN2C(=O)CN=C(c3ccccc3)c3ccccc32)cc1	–	-43.3%	–	10.3 µM (active)
CCOC(=O)C1=C(N)OC2=C(C(=O)CCC2)[C@]12C(=O)N(CC(N)=O)c1ccccc12	-8.73% (inactive)	1.37%	–	–
COC1CCCCC1NCCc1ccccc1 (stereo unspecified)	-2.57% (inactive)	-9.24%	–	–
C[n+]1c(-c2ccccc2)cc(-c2ccc(O)cc2)cc1-c1ccccc1	24.3% (inactive)	-18%	–	–
CCOC(=O)c1cccc([P+](=O)O)c1	3.53% (inactive)	4.86%	–	–
Cc1ccc2[nH]c3c(c2c1)CN(C(=O)CN1C[C@H]2C[C@@H](C1)c1cccc(=O)n1C2)CC3	17.7% (inactive)	14.9%	–	–
O=P(O)(O)Cc1ccccc1OP(=O)(c1ccccc1)c1ccccc1	9.67% (inactive)	-17.7%	–	–
COC(=O)C1=CO[C@@H](C)[C@@H]2CN3CC[C@]4(C(=O)Nc5ccccc54)[C@@H]3C[C@H]12	-0.0503% (inactive)	-15.3%	–	–
O=C(CCN1C(=O)COc2ccccc21)N1CCC2(CC1)OCCO2	2.07% (inactive)	1.47%	–	–
CCOC(=O)c1ccc(S(=O)(=O)n2c(=O)oc3ccccc32)cc1	–	–	–	20.6 µM (active)
CCN1C[C@]2(C)CC[C@H](O)[C@]34C1[C@H](C[C@H]23)[C@@]1(O)C[C@H](OC)[C@H]2C[C@@H]4[C@@H]1C2O (stereo partly specified)	-5.48% (inactive)	-19.2%	–	–
CCN(CC)CCN=Cc1c(O)n(CCc2ccccc2)c(=O)[nH]c1=O	2.23% (inactive)	12.9%	–	–
CC(=O)c1cc(C(C)=O)c(C)[n+](C)c1C	3.6% (inactive)	12.6%	–	–
C(CCc1nn[nH]n1)CCc1nn[nH]n1	-0.854% (inactive)	0.918%	–	–
Cc1ccc(/C=C2/C(=O)NC(=O)N(CCc3ccc(F)cc3)C2=O)o1	-1.73% (inactive)	-2.41%	–	–
